Experimental data reported in PubChem BioAssay (NCATS).
Results filed as inconclusive are left out. Values without a mark were called inactive. Activity calls are given as the source filed them. Calls follow the shape of the dose curve; as a rule, active = well fitted inhibition curve with a large enough effect; inconclusive = small, poorly fitted or top-dose-only effect; inactive = no such curve, though single readings can be large or run the other way.
% is scaled to controls: 0 for no effect and ±100 for the full control effect; potency is read from the fitted curve at half-maximal effect.

These compounds were tested against Cytochrome P450 2D6 (Homo sapiens) (UniProt P10635) (assay: qHTS Assay for Inhibitors and Substrates of Cytochrome P450 2D6 (AID 891; also: nearly all actives have a fitted effect of over 60% in size)). Conditions: recombinant CYP2D6, luciferin-ME EGE luminescence; series mostly up to 57.1 µM.
Sequence of Cytochrome P450 2D6 (Homo sapiens) (P10635 whole entry, looked up): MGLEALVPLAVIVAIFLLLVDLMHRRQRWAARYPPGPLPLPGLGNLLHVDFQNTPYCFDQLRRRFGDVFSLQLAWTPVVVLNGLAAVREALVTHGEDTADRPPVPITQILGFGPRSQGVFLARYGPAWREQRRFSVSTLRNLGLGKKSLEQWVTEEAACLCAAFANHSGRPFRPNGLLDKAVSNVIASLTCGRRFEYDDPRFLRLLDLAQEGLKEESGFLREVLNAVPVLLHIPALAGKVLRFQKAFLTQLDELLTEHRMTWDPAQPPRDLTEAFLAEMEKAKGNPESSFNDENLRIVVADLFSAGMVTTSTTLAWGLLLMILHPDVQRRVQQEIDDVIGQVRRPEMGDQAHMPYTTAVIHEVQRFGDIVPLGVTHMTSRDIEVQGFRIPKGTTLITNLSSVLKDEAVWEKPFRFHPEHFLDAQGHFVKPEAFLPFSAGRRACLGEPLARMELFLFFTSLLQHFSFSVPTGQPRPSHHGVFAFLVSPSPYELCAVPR
Description: NIH Molecular Libraries Screening Centers Network [MLSCN]
NIH Chemical Genomics Center [NCGC]
The P450 gene superfamily is involved in the metabolism and clearance of xenobiotics. This assay used human CYP2D6 to measure the demethylation of ethylene glycol ester of luciferin 6' methyl ether (Luciferin-ME EGE; […]) to luciferin. The luciferin is then measured by luminescence after the addition of a luciferase detection reagent. Luciferin-ME EGE concentration in the assay was equal to its Km for CYP2D6. Inhibitors and some substrates limit the production of luciferin, and decrease measured luminescence.
NCGC Assay Protocol Summary:
Two uL of enzyme and substrate mix (final concentrations: 5nM CYP2D6, 30uM Luciferin-ME EGE, 100mM KPO4) were dispensed into a white, solid bottom 1536-well microtiter plate. 23nL of compound was transferred by a pin tool. The plate was incubated at room temperature for 10 min. Two uL of an NADPH regeneration solution (Promega supplied reagent) was dispensed and the reaction was allowed to continue for 60 min at room temperature. Then the reaction was stopped by reconstituted luciferin detection buffer. After another 20 min of incubation the plate was read on the ViewLux (Perkin Elmer) at 60 sec exposure and 2x2 binning. This protocol was carried out with Promega-Glo reagents and further information can be found at http://www.promega.com/tbs/tb325/tb325.pdf. Data were normalized to the to AC100 inhibition (1.43 uM quinidine).
Keywords: P450, CYP2D6, Luciferase, MLSMR, MLSCN, NIH Roadmap, qHTS, NCGC
In the case of `COCCNC(=O)COc1ccc(OCCNC[C@@H](O)COc2ccccc2)cc1`, the Potency is reported as 5.01 µM (active).
`Cc1c(O)ccc2c1OCO2` was tested, and the activity change, negative = inhibition was -1.17% [at 11.4 µM].
`C=C[C@H](N)CCC(=O)O` was tested, and the Potency was “inactive”.
With `C[C@H](N=C(NC#N)Nc1ccncc1)C(C)(C)C` the Potency was “inactive”.
For `COC(=O)c1ccccc1NC(=O)c1ccc(F)cc1`, the Potency was 5.01 µM (active).
`O=C(O)c1cc(=O)c2ccc(Cl)cc2[nH]1` was tested, and the Potency was “inactive”.
For `CO[C@]1(C2=NCCN2)COc2ccccc2O1`, the Potency was 0.794 µM (active).
Work on `COc1ccc(C(=O)Oc2cc(OC)cc(OC)c2C(C)=O)cc1` yielded an activity change, negative = inhibition of 5.18% [at 11.4 µM].
For `C[C@@H](/C=C\c1cccc(Oc2ccc(F)cc2)c1)N(O)C(N)=O`, the Potency was 25.1 µM (active).
In the case of `CN(C)CCCSc1ccccc1NC(=O)/C=C\c1ccccc1`, the Potency is reported as 0.316 µM (active).
`NC(=NC1C2CC3CC(C2)CC1C3)Nc1ccc(I)cc1` (stereo not given) was tested, and the Potency was 0.0398 µM (active).
`COC(=O)C(C(C)=O)C(=O)C(Cc1ccccc1)NC(=O)OCc1ccccc1` (stereo not given) showed an activity change, negative = inhibition of -1.19% [at 11.4 µM].
With `CC1(O)C(=O)C=C2C=C(CCCCOCc3ccccc3)OC=C2C1=O` (stereo not given) the activity change, negative = inhibition was -3.73% [at 11.4 µM].
In the case of `O=C1c2ccccc2CC[C@H]1CNCCc1ccc(O)cc1`, the Potency is reported as 0.398 µM (active).
With `CCCCCCCC1=CC2=CC(=O)C(C)(O)C(=O)C2=CN1CCCC` (stereo not given) the Potency was 3.16 µM (active).
`Cc1cccc(/C=C\c2ccccc2)n1` was tested, and the Potency was 0.794 µM (active).
`CCN(Cc1ccncc1)C(=O)[C@@H](CO)c1ccccc1` was tested, and the Potency was “inactive”.
With `CCCCOc1cc(C[C@@H]2CNC(=O)N2)ccc1OC` the Potency was “inactive”.
For `NCCCCCCCCCCNS(=O)(=O)c1cccc2c(Cl)cccc12`, the Potency was 1.26 µM (active).
`O=Nc1c(-c2c(O)[nH]c3ccccc23)[nH]c2ccccc12` was tested, and the Potency was 31.6 µM (active).
With `CC[N+](CC)(CC)CCOc1ccc(/C=C\c2ccccc2)cc1` the Potency was 7.94 µM (active).
In the case of `O=C1CC2(CCCC2)CC(=O)N1CCNC[C@H]1COc2ccccc2O1`, the Potency is reported as 0.126 µM (active).
`CCOC(=O)[C@H](N)/C=C(\C)CP(=O)(O)O` was tested, and the Potency was 2 µM (active).
`CCCCCCCCCCCCCCC[C@@H](O)[C@@H](N)CO` was tested, and the Potency was 7.94 µM (active).
In the case of `C[C@@H](CCCCC(=O)Nc1ccc(C(F)(F)F)cc1)NCCc1cnc[nH]1`, the Potency is reported as 5.01 µM (active).
`O=S(c1ccccc1)c1ccc2nnnn2n1` (stereo not given) was tested, and the outcome was “inactive”.
With `CC[N+](C)(CC)CCC[n+]1c(-c2ccccc2)c2cc(N)ccc2c2ccc(N)cc21` the Potency was 6.31 µM (active).
For `CCCN=C(N)NCCC[C@H](N)C(=O)O`, the Potency was 7.94 µM (active).
`CNCCCCCCCCSc1nc(C(C)C)ccc1C(=O)c1cccs1` was tested, and the Potency was 0.0063 µM (active).
For `COC(=O)C12CC3(CCC4C5C(C(OCc6ccccc6)C41)C52)OCCO3` (stereo not given), the activity change, negative = inhibition was 0.322% [at 11.4 µM].
In the case of `COc1ccc(-c2ccc(=N)n(CCCC(=O)O)n2)cc1`, the Potency is reported as 3.98 µM (active).
`N#C/C(=C\c1ccc(O)c(O)c1)C(=O)Nc1ccccc1` was tested, and the Potency was “inactive”.
For `O=C1CC[C@H](N2C(=O)c3ccccc3C2=O)C(=O)N1`, the Potency was “inactive”.
For `CCCCCCCCC(=O)NCc1cc(OC)c(O)cc1I`, the Potency was 7.94 µM (active).
For `COc1cc(N)c(Cl)cc1C(=O)OCCCN1CCCCC1`, the Potency was 0.126 µM (active).
With `CC1(C)C(=O)NC2=C1C(=O)C(=O)c1ccccc12` the Potency was 2.51 µM (active).
With `COc1ccc(C(=O)CC(=O)c2c(O)cc(OC)cc2OC)cc1` the Potency was 1.26 µM (active).
For `Cc1ccc(S(=O)(=O)/C=C\C#N)cc1`, the Potency was 0.0158 µM (active).
In the case of `COc1ccc(/C=C\C(=O)Nc2ccccc2C(=O)O)cc1OC`, the Potency is reported as “inactive”.
